Measured values taken from article PMC4336329 (PLoS ONE, 2015).
Out of some 310,000 compounds screened, about 14,000 (4.5%) showed an effect of 50% or more. Effects have a minus sign here. The full list was thinned out, with strong results kept by preference.

What follows are molecules tested against human ether-à-go-go-related gene (hERG) potassium channel (human, UniProt Q12809) (assay: primary screen, population patch clamp on CHO cells stably expressing hERG; higher = less effect of the substance).
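Note: peak tail current of the secondary pulse compared with the same well before compound.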

human ether-à-go-go-related gene (hERG) potassium channel, sequence (Q12809 whole entry, looked up): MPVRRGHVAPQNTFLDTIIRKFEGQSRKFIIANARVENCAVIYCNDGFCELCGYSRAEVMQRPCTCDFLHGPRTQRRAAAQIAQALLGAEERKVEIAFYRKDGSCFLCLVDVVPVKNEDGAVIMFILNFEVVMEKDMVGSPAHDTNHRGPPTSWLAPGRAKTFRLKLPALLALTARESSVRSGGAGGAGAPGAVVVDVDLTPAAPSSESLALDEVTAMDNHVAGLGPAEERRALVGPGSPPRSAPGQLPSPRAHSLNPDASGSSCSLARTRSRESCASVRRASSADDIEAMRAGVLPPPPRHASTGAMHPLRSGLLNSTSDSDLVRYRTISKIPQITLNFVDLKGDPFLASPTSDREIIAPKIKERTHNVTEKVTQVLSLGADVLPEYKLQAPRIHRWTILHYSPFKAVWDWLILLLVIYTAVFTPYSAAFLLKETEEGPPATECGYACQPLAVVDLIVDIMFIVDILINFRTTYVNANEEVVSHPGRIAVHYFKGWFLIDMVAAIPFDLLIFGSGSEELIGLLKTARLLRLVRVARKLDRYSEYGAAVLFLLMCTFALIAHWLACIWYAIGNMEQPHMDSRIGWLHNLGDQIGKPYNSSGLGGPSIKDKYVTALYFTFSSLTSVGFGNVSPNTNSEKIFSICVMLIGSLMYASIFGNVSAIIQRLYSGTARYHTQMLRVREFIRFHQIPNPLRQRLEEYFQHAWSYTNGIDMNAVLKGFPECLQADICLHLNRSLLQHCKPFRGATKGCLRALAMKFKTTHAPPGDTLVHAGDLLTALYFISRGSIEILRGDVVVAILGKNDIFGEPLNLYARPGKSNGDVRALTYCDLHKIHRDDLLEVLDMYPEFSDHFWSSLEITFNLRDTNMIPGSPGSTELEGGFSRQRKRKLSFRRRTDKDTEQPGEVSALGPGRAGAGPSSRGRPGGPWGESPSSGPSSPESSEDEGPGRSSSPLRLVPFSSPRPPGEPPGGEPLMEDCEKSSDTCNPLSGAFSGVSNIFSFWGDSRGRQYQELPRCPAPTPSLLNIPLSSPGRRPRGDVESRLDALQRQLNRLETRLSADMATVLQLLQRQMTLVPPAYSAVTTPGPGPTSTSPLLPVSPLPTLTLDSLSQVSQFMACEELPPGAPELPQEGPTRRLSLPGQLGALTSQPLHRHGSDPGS

| SMILES | hERG current change (%, negative = inhibition) at 10uM |
| --- | --- |
| Fc1cccc(-c2oncc2-c2nnnn2-c2ccc(Cl)cc2)c1 | -13.9% |
| COc1ccc(C(CNC(=O)c2oc3ccc(C)cc3c2C)N2CCCCC2)cc1 (centres unmarked) | 6.26% |
| Cc1ccc2c(c1)NC(=O)C(CC(=O)NCCCN1CCc3ccccc3C1)O2 (centres unmarked) | -65.7% |
| O=C(c1cccc(F)c1)N1CCCN(C(=O)c2cccc(F)c2)CC1 | -6.95% |
| Cc1ccc2sc(N(CCN(C)C)C(=O)/C=C/c3cccs3)nc2c1C.Cl | 11.8% |
| CC(C)C[C@H]1CN=C(Nc2ccccc2)N1CC1CCC(C(C)(C)C)CC1 (some centres unmarked) | -78.3% |
| O=C(NC(=S)Nc1cccc(-c2ccc(CO)o2)c1)c1cccs1 | 23.7% |
| CCCc1cnc(N2CCN(C(=O)c3ccccc3)CC2)nc1 | -57.1% |
| CN1CCN(CC2(O)CCN(S(=O)(=O)c3ccc(Cl)cc3)CC2)CC1 | -36% |
| COC(=O)C1C(=O)C=C(Nc2ccc(F)cc2F)CC1c1ccccc1 (centres unmarked) | -16.9% |
| Cc1cc2ncn(C(=O)N3CCCCC3)c2cc1C | 3.24% |
| CCOC(=O)CSc1nc2sc3c(c2c(=O)[nH]1)CC(C)(C)OC3 | 0.154% |
| CCc1ccc(C2=NNC(=Nc3c(C)n(C)n(-c4ccccc4)c3=O)SC2)cc1 | 34.4% |
| CCOC(=O)N1CCN(C(=O)CCc2c(C)nc3nc(C)nn3c2C)CC1 | -22% |
| CCCCn1c(N)c(N(CCOC)C(=O)CSCc2c(C)noc2C)c(=O)[nH]c1=O | 17.1% |
| COc1ccc(C(=O)C[n+]2cc(-c3ccc(OC)cc3)n3c2CCCC3)cc1.[Br-] | -10.1% |
| Cc1cccc(NC2=C(NC(=O)c3ccccc3)C(=O)c3ccccc3C2=O)c1 | -19.4% |
| Cc1ccc2nc(NC(=O)/C=C/c3ccc4c(c3)OCO4)sc2c1 | 14.8% |
| Cc1ccc(-c2nnc(SCC(=O)N/N=C/c3ccc(C)s3)n2-c2ccc(C)cc2)cc1 | -17.4% |
| CN1CCN(CC(C)(C)NS(=O)(=O)c2ccc(Cl)cc2)CC1 | -20.4% |
| N#CCCn1cc(C(=O)Nc2ccc(C(=O)O)cc2)c(-c2cc3ccccc3o2)n1 | 10.7% |
| COc1cc(CN2CCC(CO)(CCOc3ccccc3)CC2)cc(OC)c1OC | -38.3% |

| SMILES | hERG current change (%, negative = inhibition) at 10uM |
| --- | --- |
| CC(C)N(Cc1ccco1)/N=C/c1c(O)n(Cc2ccccc2)c(=O)[nH]c1=O | 8.85% |
| Cc1nn(-c2ccccc2)c(C)c1NC(=O)COC(=O)CCCOc1ccccc1 | 6.69% |
| Cc1ccc(-n2nc(C)c3c(C)c(CCC(=O)NCc4ccccc4)c(C)nc32)cc1 | 10.5% |
| CCN(CC)CCCNC(=O)c1cn(CC)c2ccc(S(=O)(=O)N3CCc4ccccc4C3)cc2c1=O | -52.9% |
| COc1ccccc1C(=O)NCCC(=O)NCC(c1ccccc1OC)N1CCCC1 (centres unmarked) | 29.8% |
| CN(C)S(=O)(=O)N(CC(=O)NCc1ccccc1)c1ccccc1 | 1.87% |
| Cc1ccc(C(CCN)c2ccco2)cc1 (centres unmarked) | -2.63% |
| CCCc1cc(=O)oc2c3c(cc(OCC(=O)NCCCn4ccnc4)c12)OC(C)(C)CC3 | -73.9% |
| CCn1c2ccccc2c2nnc(SCC(=O)N(C)C3CCS(=O)(=O)C3)nc21 (centres unmarked) | -21% |
| CCC(=O)NN1CCN(c2ccncc2S(=O)(=O)N2CCCCC2)CC1 | 5.14% |
| CN(C(=S)NC(=O)/C=C/c1ccc(F)cc1)C1CCCCC1 | 4.54% |
| CCN(CC)S(=O)(=O)c1ccc2c(c1)nc(SCC(N)=O)n2-c1ccc(OC)cc1 | -77.7% |
| CC(C)OC(=O)CN1CCN(c2ccc(Cl)cc2)CC1 | 1.73% |
| Cc1cc(C)c(OCC(=O)N/N=C/c2ccco2)c(C)c1 | -3.8% |
| O=C(CNS(=O)(=O)c1ccc(Br)s1)N1CCCC1 | 22% |
| Cc1ccc(CNC(=O)CSc2nc(C)cs2)cc1 | 15.4% |
| Cc1cccc(CSc2nc3c(c(-c4cccs4)c2C#N)CN(C)CC3)c1 | -13.1% |
| O=C(CSc1ccccc1)Nc1cc(S(=O)(=O)N2CCOCC2)ccc1N1CCOCC1 | 14.5% |
| CCOC(=O)c1c(CN(CC)CC)n(-c2ccccc2)c2ccc(O)cc12 | -66.7% |
| Cc1ccc(C)c2[nH]c(=O)c(CCNC(=O)C(C)(C)C)cc12 | 8.5% |
| CCc1ccc2nc(N(CCCN(C)C)C(=O)c3ccc(S(=O)(=O)N4CCCC4)cc3)sc2c1.Cl | -67.7% |
| Cc1cc(C)n2nc(C)c(-c3ccc(Cl)cc3)c2n1 | 27.1% |
